Here are results for 14 compounds from PubChem BioAssay.

Assay [1] has as its system Hepatitis C virus NS3 helicase. In words: HCV NS3 helicase inhibitors, primary screen, biochemical, fluorescence polarization, LOPAC1280 library (AID 687035; in the data active means inhibition above about 37%). The settings on record: Purified HCV NS3 helicase, Cy5-dT15 ssDNA binding fluorescence polarization; stronger effect = higher value; concentration not given here. A general note: Fluorescence polarisation rises when a labelled molecule tumbles more slowly, as on binding a larger partner.

Assay [2] can be described thus: Cy5 fluorescence quenching or enhancement artefacts, artefact control for HCV NS3 helicase inhibitor project, biochemical, LOPAC1280 (AID 687037; call rule not given here). Particulars: Cy5-DNA-NS3h complex fluorescence interference counterscreen. (The purpose of a counterscreen is to sort out artefacts and off-target activity.)
The nature of assay [3]: phospholipid biosynthesis inhibitors in animal cells, primary screen, cell-based, LOPAC library, screen 4 (AID 1347384; call rule not given here). Particulars: phospholipid biosynthesis inhibition screen, at 10 µM.
Assay [4] in a line: viability rescue of complex I mutant cybrids, primary screen, cell-based, galactose medium, ATP luminescence (AID 1645843;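 active means z-score of at least 1.8 in each of two replicates, scored against plate mean and spread of sample wells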;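 further: positive z means more ATP and so rescue of galactose-driven cybrid death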). Particulars: complex I mutant cybrid cells, 72 h, stronger effect = higher value.
Assay [5] in a line: liver-stage malaria parasite growth inhibition, primary screen, cell-based, HepG2, luciferase luminescence, HepG2 viability (AID 624349; in the data active means parasite load remaining mostly below about 12%, no sharp cut-off; inactive means mostly above about 10%;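 further: 100% = mean of DMSO negative control wells on the same plate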). The settings on record: P. berghei liver stage in HepG2, luciferase luminescence, concentration not given here; parasite load remaining: stronger effect = lower value; viability: measured here: HepG2 viability without parasites.
The target of assay [6] is NAD(+) hydrolase SARM1 (Homo sapiens) (UniProt Q6SZW1). Put plainly: SARM1 TIR NADase inhibitors, cell lysate, NAD-Glo luminescence (AID 1508614;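 active means compound whose remaining NAD level is above about 45 nM, limit read from the data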). The settings on record: SAM-TIR HEK293T lysate NADase, at 1 µM, stronger effect = higher value.
Sequence of NAD(+) hydrolase SARM1 (Homo sapiens) (Q6SZW1 whole entry, looked up, the tested form may be a part): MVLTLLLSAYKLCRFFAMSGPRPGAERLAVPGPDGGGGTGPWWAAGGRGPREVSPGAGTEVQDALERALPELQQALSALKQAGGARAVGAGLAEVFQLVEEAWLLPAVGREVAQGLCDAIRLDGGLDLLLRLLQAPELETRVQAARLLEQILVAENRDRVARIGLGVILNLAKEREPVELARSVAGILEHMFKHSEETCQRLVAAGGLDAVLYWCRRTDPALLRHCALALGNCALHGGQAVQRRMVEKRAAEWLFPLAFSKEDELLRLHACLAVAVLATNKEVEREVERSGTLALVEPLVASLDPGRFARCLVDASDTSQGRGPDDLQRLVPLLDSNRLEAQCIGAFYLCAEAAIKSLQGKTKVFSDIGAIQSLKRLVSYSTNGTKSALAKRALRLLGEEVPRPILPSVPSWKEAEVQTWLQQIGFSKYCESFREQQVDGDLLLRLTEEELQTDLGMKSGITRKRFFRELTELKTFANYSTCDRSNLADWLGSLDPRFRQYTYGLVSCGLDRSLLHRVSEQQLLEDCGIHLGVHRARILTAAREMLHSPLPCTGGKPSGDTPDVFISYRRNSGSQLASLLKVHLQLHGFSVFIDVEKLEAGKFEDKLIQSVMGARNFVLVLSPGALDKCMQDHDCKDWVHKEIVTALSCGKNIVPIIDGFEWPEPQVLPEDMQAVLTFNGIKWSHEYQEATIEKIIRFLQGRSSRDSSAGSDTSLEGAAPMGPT
For assay [7], the target named is Mitogen-activated protein kinase 7 (Homo sapiens) (UniProt Q13164). Put plainly: ERK5 transactivation activators in reporter cells, primary screen, cell-based, HTS (AID 1508626;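 active means luciferase signal above three times the same-plate solvent-only control wells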;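 further: luciferase driven by Gal4-ERK5 fusion binding five Gal4 sites before minimal TATA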). The settings on record: HeLa Gal4-ERK5 transactivation, 18 h, at 5 µM, stronger effect = higher value.
Sequence of Mitogen-activated protein kinase 7 (Homo sapiens) (Q13164 whole entry, looked up, the tested form may be a part): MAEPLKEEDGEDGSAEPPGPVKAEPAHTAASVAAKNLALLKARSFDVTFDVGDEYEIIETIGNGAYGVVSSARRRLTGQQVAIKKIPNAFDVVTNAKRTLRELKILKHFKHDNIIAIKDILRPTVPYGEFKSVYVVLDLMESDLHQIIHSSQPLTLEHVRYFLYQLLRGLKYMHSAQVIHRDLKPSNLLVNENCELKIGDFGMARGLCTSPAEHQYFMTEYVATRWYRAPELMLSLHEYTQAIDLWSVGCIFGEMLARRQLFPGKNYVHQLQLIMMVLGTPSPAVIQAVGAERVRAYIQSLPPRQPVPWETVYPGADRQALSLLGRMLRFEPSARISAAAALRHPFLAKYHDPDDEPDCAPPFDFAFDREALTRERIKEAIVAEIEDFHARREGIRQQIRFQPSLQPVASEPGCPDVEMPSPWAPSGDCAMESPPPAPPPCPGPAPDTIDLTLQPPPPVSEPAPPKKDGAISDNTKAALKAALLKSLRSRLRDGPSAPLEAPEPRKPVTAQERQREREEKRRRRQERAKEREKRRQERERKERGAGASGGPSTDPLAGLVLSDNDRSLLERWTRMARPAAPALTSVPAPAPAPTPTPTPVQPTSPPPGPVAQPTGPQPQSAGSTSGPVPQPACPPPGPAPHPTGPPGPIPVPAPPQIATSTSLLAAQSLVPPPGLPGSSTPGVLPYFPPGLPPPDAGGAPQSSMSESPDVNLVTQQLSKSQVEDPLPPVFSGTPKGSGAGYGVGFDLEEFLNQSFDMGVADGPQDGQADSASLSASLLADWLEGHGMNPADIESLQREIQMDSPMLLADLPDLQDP
Assay [8] in a line: growth inhibition of DIPG glioma cells, dose response, cell-based, SU-DIPG-XVII, MIPE5.0, CellTiter-Glo, qHTS (AID 1347060; cut-off not given, nearly all actives have AC50 up to about 26 µM;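 on AC50: cells exposed to compound for 48 hours before viability readout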). Particulars: SU-DIPG-XVII viability, CellTiter-Glo ATP luminescence.
Assay [9] in a line: kinase inhibitors against Plasmodium liver-stage infection, cell-based, known kinase inhibitor set, luminescence, hepatoma host viability (AID 624392; call rule not given here;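 further: infected cells incubated roughly two days before readout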). Particulars: Plasmodium liver stage in hepatoma cells, luciferase luminescence, concentration not given here; liver cell % of control: measured here: host liver cell viability; parasite % of control: stronger effect = lower value.
Assay [10] can be described thus: LFS_MB_1R medulloblastoma cell growth inhibition, synergistic combos for chromothripsis tumors, cisplatin or BGB combos (AID 1671452).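 Further: cells exposed for 96 hours before readout.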 The settings on record: LFS_MB_1R medulloblastoma cells, stronger effect = higher value.
A short description of assay [11]: CRL2098 osteosarcoma cell growth inhibition, synergistic combos for chromothripsis tumors, BGB or cisplatin IC20 combos (AID 1671454).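 Further: cells exposed for 96 h before readout; 0% = vehicle DMSO and 100% = killing by high DMSO.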 Particulars: CRL2098 osteosarcoma cells, drug combinations, stronger effect = higher value.
Assay [12] in a line: HD-MB03 medulloblastoma cell growth inhibition, synergistic combos for chromothripsis tumors, BGB or cisplatin IC20 combos (AID 1671455; in the data active means inhibition above about 83%;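 further: 0% = vehicle DMSO and 100% = high DMSO as cytotoxic control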). The settings on record: HD-MB03 medulloblastoma cells, stronger effect = higher value.
Assay [13] can be described thus: UWB1.289 ovarian carcinoma cell growth inhibition, synergistic combos for chromothripsis tumors, BGB or cisplatin combos (AID 1671456).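 Further: cells exposed to compound for four days; 0% = vehicle DMSO and 100% = killing by high DMSO.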 Particulars: UWB1.289 ovarian carcinoma cells, stronger effect = higher value.
A short description of assay [14]: LFS_MB_2R medulloblastoma cell growth inhibition, synergistic combos for chromothripsis tumors, cisplatin combos (AID 1671457).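 Further: cells exposed to compound for four days before readout.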 Particulars: LFS_MB_2R medulloblastoma cells, stronger effect = higher value.
Assay [15] in a line: UWB1.289_BRCA1 ovarian cancer growth, cell-based, BGB or cisplatin combinations (AID 1671459). Particulars: UWB1.289 BRCA1 ovarian carcinoma, drug combinations, stronger effect = higher value.
The nature of assay [16]: human astrocyte viability loss, single and combined drugs, cytotoxicity control for chromothriptic childhood tumor combination screen, cell-based, BGB or cisplatin IC20 combos (AID 1671460).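 Further: cells exposed to compounds for 96 hours before viability readout; 0% = vehicle and 100% = killing control.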 The settings on record: Human astrocytes, drug combinations, stronger effect = higher value.
Where [17] appears, read: measured here: combination with BGB IC40, at 0.05 µM.
[18] abbreviates: measured here: combination with cisplatin, at 0.5 µM.
The mark [19] stands for this setting: measured here: combination with cisplatin, at 5 µM.
The mark [20] stands for this setting: measured here: combination with BGB at IC20, at 0.5 µM.
Setting [21] is: measured here: combination with cisplatin at IC20, at 0.5 µM.
Where [22] appears, read: measured here: combo with BGB at IC20, at 0.5 µM.
[23] abbreviates: measured here: combo with cisplatin at IC20, at 0.5 µM.
The mark [24] stands for this setting: measured here: inhibition with BGB combination, at 0.05 µM.
Where [25] appears, read: measured here: inhibition with cisplatin combination, at 0.05 µM.
The mark [26] stands for this setting: BGB combination, concentration series, at 5 µM.
Where [27] appears, read: cisplatin combination, concentration series, at 5 µM.
The mark [28] stands for this setting: measured here: combo with BGB IC20, at 0.5 µM.
Setting [29] is: measured here: combo with cisplatin IC20, at 0.5 µM.

“And” between values parts separate entries of the source, which are not always exact repeats. Identical values can stand only once. Inconclusive results are not listed. The source made the active and inactive calls. Unless noted, no stated cut-off is given here; in the data, active means inhibition above about 80%; inactive means the rest.

Turning to `CCc1ccc(/C=C2/SC(=S)NC2=O)cc1`, the inhibition in assay [1] was -3% (inactive). Also, the fluorescence ratio (interference) in assay [2] was 1 (inactive). Also, the call in assay [3] was inactive. For the same compound, the z-score in assay [4] was -0.65 (inactive).
Consider `CCOC(=O)C1=C[C@@H](OC(CC)CC)[C@H](NC(C)=O)[C@@H](N)C1`, for which, in [5], the parasite load remaining is 175% (inactive) and 21.5% (inactive); the viability is 83.1% and 67.5%. For the same compound, the remaining NAD in assay [6] was 10 nM (inactive). In addition, the luciferase signal in assay [7] was 56 AU (inactive). In assay [4], the z-score is 0.705 (inactive).
As to `CCN(c1cc(-c2ccc(CN3CCOCC3)cc2)cc(C(=O)NCc2c(C)cc(C)[nH]c2=O)c1C)C1CCOCC1`, in assay [8], the result was inactive.
Turning to `Cc1cc2c(F)c(Oc3ncnn4cc(OC[C@@H](C)O)c(C)c34)ccc2[nH]1`, the AC50 in assay [8] is 14.8 µM (active).
`CC(=O)N1CCN(CCOc2ccc(C3CCN(C4=Nn5c(nnc5C(F)(F)F)CC4)CC3)cc2)CC1`: the outcome in [8] was inactive.
Regarding `O=C(CO)N1CCC(c2[nH]nc(-c3ccc(Cl)cc3)c2-c2ccncn2)CC1`, in [9], the liver cell % of control is 88.6% and 86.6% and 97.2%; the parasite % of control was 11.9% (inactive) and 26% (inactive) and 30.9% (inactive).
For the compound `COc1cc(OC)c2c(=O)[nH]c(-c3cc(C)c(OCCO)c(C)c3)nc2c1`, in [8], the call was inactive.
On to `c1cc(-c2cnn3cc(-c4ccc(OCCN5CCCCC5)cc4)cnc23)ccn1`, for which, in assay [5], the parasite load remaining is 40.1% (inactive) and the viability was found to be 103%.
`CCNc1cc(NC2CCC(O)CC2)nc(Nc2ccc3c(ccn3Cc3ccccc3)c2)n1` (stereo not given): in assay [9], the liver cell % of control came out at 83.4% and the parasite % of control is 33.8% (inactive).
For the compound `CNC(=O)[C@@H](NC(=O)[C@H](CC(C)C)[C@H](O)C(=O)NO)C(C)(C)C`, in [8], the AC50 was 18.6 µM (active).
For `CCN(CC)CCn1c(=O)c(Cc2ccc(OC)cc2)nc2ccccc21`, in [1], the inhibition is 0% (inactive). Moreover, the fluorescence ratio (interference) in [2] is 1 (inactive). Also, the outcome in [3] was inactive. Also, in assay [4], the z-score was -0.075 (inactive).
In the case of `Nc1ccccc1NC(=O)c1ccc(CNC(=O)OCc2cccnc2)cc1`, the inhibition is 61% (inactive) and 41.3% (inactive) in [10] (at 0.5 µM); -9.37% and -18.3% in assay [10] (setting [17]); 79.3% and 71.8% in assay [10] (setting [18]); 96.9% and 96.1% in assay [10] (setting [19]); 0.19% (inactive) and -6.59% (inactive) in assay [11] (at 0.5 µM); -0.645% and -36.5% in assay [11] (setting [20]). Moreover, the inhibition in assay [11] (setting [21]) is 30.1% and 43.8%; in assay [12] (at 0.5 µM), 42.6% (inactive) and 20.9% (inactive); in [12] (setting [22]) it was 34.7% and 26.6%; in assay [12] (setting [23]), 87.6% and 25.8%; in assay [13] (at 0.5 µM), 18.2% (inactive) and 10.7% (inactive); in assay [13] (setting [24]) it was 0.005% and -12.1%. The inhibition in assay [13] (setting [25]) is -11.8% and 3.27%; in assay [14] (at 0.5 µM), 39.2% (inactive) and 22.4% (inactive); in [14] (setting [18]) it was 66.8% and 38.1%; in assay [14] (setting [19]), 99.8% and 92.3%; in assay [15] (setting [26]), 98.1% and 86.1%; in assay [15] (at 0.5 µM), 28.5% (inactive) and 10.5% (inactive). For the same compound, the inhibition in [15] (setting [27]) is 104% and 98.8%; in [16] (at 0.5 µM), 5.28% (inactive) and 8.78% (inactive); in assay [16] (setting [28]), 3.25% and 5.25%; in assay [16] (setting [29]), 2.55% and 12.8%.
Take `c1nc2nc(Nc3ccc(N4CCOCC4)cc3)nc(NC3CCCCC3)c2[nH]1`: in [5], the parasite load remaining is 59.2% (inactive) and the viability turned out to be 68.1%.
Turning to `C/C(=C\C(=O)Nc1ccccc1C(=O)O)c1ccc2ccccc2c1`, the inhibition in assay [10] (at 0.5 µM) is -15% (inactive) and -22.4% (inactive); in assay [10] (setting [17]), -9.05% and -43.4%; in assay [10] (setting [18]) it was -18.5% and -27.8%; in [10] (setting [19]), -22.6% and -72.2%; in assay [11] (at 0.5 µM), -36.1% (inactive) and -95.9% (inactive); in [11] (setting [20]), -28.4% and -70.2%. Also, the inhibition was -47.6% and -160% in assay [11] (setting [21]); -6.95% (inactive) and -18.5% (inactive) in [12] (at 0.5 µM); -7.43% and -31.2% in assay [12] (setting [22]); -10.4% and -19.6% in assay [12] (setting [23]); 9.98% (inactive) and -21.6% (inactive) in assay [13] (at 0.5 µM); 3.22% and -36.6% in assay [13] (setting [24]). The inhibition in [13] (setting [25]) is -9.11% and -30.4%; in assay [14] (at 0.5 µM), -3.77% (inactive) and -16.3% (inactive); in assay [14] (setting [18]), 1.51% and -14.7%; in assay [14] (setting [19]), 6.83% and -4.92%; in assay [15] (setting [26]), -7.61% and -2.79%; in assay [15] (at 0.5 µM), -8.12% (inactive) and -20.7% (inactive). In addition, the inhibition was 1.63% and -4.56% in assay [15] (setting [27]); -12.6% (inactive) and 0.11% (inactive) in [16] (at 0.5 µM); -9.38% and 5.29% in [16] (setting [28]); -22.2% and -3.59% in assay [16] (setting [29]).

Usually inhibition stands for the relative decrease from the control value, in per cent. Broadly, the viability is a read-out of living cells in per cent, often relative to untreated cells. Usually AC50 stands for the concentration giving half of the maximal activity seen.
